Data: the supplement of paper PMC8728848
About 410 targets per protein were measured; listed, in parts, are those with the strongest signals and a random draw of the rest.

Assays:
Experiment in all cases: glycan array binding signal (z-score within array); higher = stronger binding
Conditions in all cases: glycan notation: IUPAC condensed, linker removed; mutation: E41G
[1] = target: Gal4S6S(b1-4)GlcNAc
In short: (§1)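 Negative Z-scores can be read as non-binding. The Z-score is calculated within each array and then averaged across arrays of one protein sequence at different concentrations or buffers and across linkers. Arrays, 3228 in all, were curated from the Consortium for Functional Glycomics database and kept only where the protein sequence was available.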

[2] = target: Gal6S(b1-4)Glc
In short: as §1

[3] = target: GalNAc(b1-3)Gal(a1-4)Gal(b1-4)GlcNAc
In short: as §1

[4] = target: GlcNAc(b1-2)[GlcNAc(b1-4)]Man(a1-3)[GlcNAc(b1-4)][GlcNAc(b1-2)Man(a1-6)]Man(b1-4)GlcNAc(b1-4)GlcNAc
In short: as §1

[5] = target: GlcNAc(b1-2)[GlcNAc(b1-6)]Man(a1-6)[GlcNAc(b1-2)Man(a1-3)]Man(b1-4)GlcNAc(b1-4)GlcNAc
In short: as §1

[6] = target: GlcNAc(b1-3)Gal(b1-4)GlcNAc(b1-2)Man(a1-3)[GlcNAc(b1-3)Gal(b1-4)GlcNAc(b1-2)Man(a1-6)]Man(b1-4)GlcNAc(b1-4)GlcNAc
In short: as §1

[7] = target: GlcNAc(b1-3)Gal(b1-4)GlcNAc(b1-3)Gal(b1-4)GlcNAc(b1-3)Gal(b1-4)GlcNAc(b1-3)Gal(b1-4)GlcNAc(b1-2)[GlcNAc(b1-3)Gal(b1-4)GlcNAc(b1-3)Gal(b1-4)GlcNAc(b1-3)Gal(b1-4)GlcNAc(b1-3)Gal(b1-4)GlcNAc(b1-6)]Man(a1-6)[GlcNAc(b1-3)Gal(b1-4)GlcNAc(b1-3)Gal(b1-4)GlcNAc(b1-3)Gal(b1-4)GlcNAc(b1-3)Gal(b1-4)GlcNAc(b1-2)Man(a1-3)]Man(b1-4)GlcNAc(b1-4)[Fuc(a1-6)]GlcNAc
In short: as §1

[8] = target: GlcNAc(b1-6)Gal(b1-4)GlcNAc
In short: as §1

[9] = target: Kdn(a2-3)Gal(b1-4)GlcNAc
In short: as §1

[10] = target: Man(a1-2)Man(a1-2)Man(a1-3)Man
In short: as §1

[11] = target: Man(a1-2)Man(a1-2)Man(a1-6)[Man(a1-3)]Man
In short: as §1

[12] = target: Man(a1-2)Man(a1-3)Man
In short: as §1

[13] = target: Man(a1-2)Man(a1-3)[Man(a1-2)Man(a1-6)]Man
In short: as §1

[14] = target: Man(a1-2)Man(a1-3)[Man(a1-2)Man(a1-6)]Man(a1-6)[Man(a1-2)Man(a1-2)Man(a1-3)]Man
In short: as §1

[15] = target: Man(a1-2)Man(a1-3)[Man(a1-6)]Man(a1-6)[Man(a1-2)Man(a1-3)]Man(b1-4)GlcNAc(b1-4)GlcNAc
In short: as §1

[16] = target: Man(a1-2)Man(a1-6)[Man(a1-3)]Man(a1-6)[Man(a1-2)Man(a1-2)Man(a1-3)]Man
In short: as §1

[17] = target: Man(a1-2)Man(a1-6)[Man(a1-3)]Man(a1-6)[Man(a1-2)Man(a1-2)Man(a1-3)]Man(b1-4)GlcNAc(b1-4)GlcNAc
In short: as §1

[18] = target: Man(a1-3)[Man(a1-6)]Man(a1-6)[Man(a1-2)Man(a1-3)]Man(b1-4)GlcNAc(b1-4)GlcNAc
In short: as §1

[19] = target: Neu5Ac(a2-3)Gal(b1-3)GalNAc(b1-4)Gal(b1-4)Glc
In short: as §1

[20] = target: Neu5Ac(a2-3)Gal(b1-3)GlcNAc6S
In short: as §1

[21] = target: Neu5Ac(a2-3)Gal(b1-4)GlcNAc(b1-3)Gal(b1-4)GlcNAc(b1-3)[Neu5Ac(a2-3)Gal(b1-4)GlcNAc(b1-3)Gal(b1-4)GlcNAc(b1-6)]GalNAc
In short: as §1

[22] = target: Neu5Ac(a2-6)Gal
In short: as §1

[23] = target: Neu5Ac(a2-6)Gal(b1-4)GlcNAc(b1-2)[Neu5Ac(a2-6)Gal(b1-4)GlcNAc(b1-6)]Man(a1-6)[Neu5Ac(a2-6)Gal(b1-4)GlcNAc(b1-2)Man(a1-3)][GlcNAc(b1-4)]Man(b1-4)GlcNAc(b1-4)GlcNAc
In short: as §1

[24] = target: Neu5Ac(a2-6)Gal(b1-4)GlcNAc(b1-3)Gal(b1-4)GlcNAc(b1-3)Gal(b1-4)GlcNAc(b1-2)Man(a1-3)[Neu5Ac(a2-6)Gal(b1-4)GlcNAc(b1-3)Gal(b1-4)GlcNAc(b1-3)Gal(b1-4)GlcNAc(b1-2)Man(a1-6)]GalNAc
In short: as §1

[25] = target: Neu5Ac(a2-6)Gal(b1-4)GlcNAc(b1-6)[Gal(b1-3)GlcNAc(b1-3)]Gal(b1-4)Glc
In short: as §1

[26] = target: Neu5Ac(a2-8)Neu5Ac(a2-8)Neu5Ac(a2-3)Gal(b1-4)Glc
In short: as §1

[27] = target: Neu5Gc(b2-6)Gal(b1-4)GlcNAc
In short: as §1

B1: CVN-E41G (protein)
chain: MHHHHHHENLYFQSGNFSQACYNSAIQGSVLTSTCIRTNGGYNTSSIDLNSVIGNVDGSLKWQGSNFIETCRNTQLAGSSELAAECKTRAQQFVSTKINLDDHIAAIDGTLKYE
Question: For B1, which “glycan array binding signal (z-score)” value [1] is on record?
Answer: Its value is -0.19.

Question: And the “glycan array binding signal (z-score)” value [2]?
Answer: The value was -0.138.

Question: And the “glycan array binding signal (z-score)” value [3]?
Answer: Its value is -0.154.

Question: What about the “glycan array binding signal (z-score)” value [4] of the same binder?
Answer: The value was -0.148.

Question: What about the “glycan array binding signal (z-score)” value [5] of the same binder?
Answer: The value was -0.145.

Question: And the “glycan array binding signal (z-score)” value [6]?
Answer: The value was -0.152.

Question: What about the “glycan array binding signal (z-score)” value [7] of the same binder?
Answer: Its value is -0.123.

Question: What about the “glycan array binding signal (z-score)” value [8] of the same binder?
Answer: Its value is -0.121.

Question: What about the “glycan array binding signal (z-score)” value [9] of the same binder?
Answer: Its value is -0.154.

Question: And the “glycan array binding signal (z-score)” value [10]?
Answer: Its value is 7.32.

Question: What about the “glycan array binding signal (z-score)” value [11] of the same binder?
Answer: Its value is 9.78.

Question: And the “glycan array binding signal (z-score)” value [12]?
Answer: Its value is 5.5.

Question: What about the “glycan array binding signal (z-score)” value [13] of the same binder?
Answer: The value was 8.72.

Question: What about the “glycan array binding signal (z-score)” value [14] of the same binder?
Answer: The value was 11.

Question: What about the “glycan array binding signal (z-score)” value [15] of the same binder?
Answer: Its value is 6.59.

Question: And the “glycan array binding signal (z-score)” value [16]?
Answer: The value was 8.16.

Question: What about the “glycan array binding signal (z-score)” value [17] of the same binder?
Answer: The value was 8.78.

Question: What about the “glycan array binding signal (z-score)” value [18] of the same binder?
Answer: Its value is 4.

Question: And the “glycan array binding signal (z-score)” value [19]?
Answer: The value was -0.111.

Question: What about the “glycan array binding signal (z-score)” value [20] of the same binder?
Answer: Its value is -0.165.

Question: And the “glycan array binding signal (z-score)” value [21]?
Answer: The value was -0.126.

Question: What about the “glycan array binding signal (z-score)” value [22] of the same binder?
Answer: The value was -0.168.

Question: What about the “glycan array binding signal (z-score)” value [23] of the same binder?
Answer: Its value is -0.139.

Question: And the “glycan array binding signal (z-score)” value [24]?
Answer: Its value is -0.112.

Question: What about the “glycan array binding signal (z-score)” value [25] of the same binder?
Answer: Its value is -0.167.

Question: And the “glycan array binding signal (z-score)” value [26]?
Answer: Its value is -0.173.

Question: And the “glycan array binding signal (z-score)” value [27]?
Answer: The value was -0.155.
